This is a sample that favours compounds with a hit; in the whole collection about 1% have one here.
WRN helicase inh – WRN helicase (human) inhibition. Potency, µM (top dose mostly 114 µM), for inactives: at the highest dose activity change, negative = inhibition, usual class: inhibitors. WRN helicase unwinding, fluorescent forked duplex, kinetic. Q14191. hit rate 0.46% among 360,000. AID 651768; note: nearly all actives have a fitted effect of over 55% in size
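Fluorescence dequenching readout, ex 525 nm/em 598 nm, kinetic mode: forked duplex DNA (100 nM final) with adjacent fluorophore and quencher unwound by WRN (20 nM final) with 2 mM ATP. Compound preincubation 15 min, room temperature.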
RECQ1 inh – RECQ1 (human) helicase inhibition. RECQ1 DNA unwinding, red fluorescence kinetic read. hit rate 0.54% among 240,000. Potency, µM (titrated, usually from 57.3 µM), for inactives: at the highest dose activity, negative = inhibition, hits mostly inhibitors. P46063;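 note: plate controls were vehicle for no effect and no enzyme for full effect; nearly all actives have a fitted effect of over 30% in size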
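50 nM RECQ1T1 preincubated 15 min with compound in Tris pH 8.0 buffer with MgCl2, DTT, Tween-20 and 2.5 ug/ml poly(dI-dC); started with 200 nM TAMRA/BHQ-2 forked duplex and 2 mM ATP. Unwinding read as fluorescence (525/598 nm), two reads 2 h apart.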
L3MBTL1 block – inhibitors of human L3MBTL1; AlphaScreen L3MBTL1–H3K9me1 peptide binding; Potency, µM (highest dose often 57.1 µM), for the others: top-dose activity, negative = inhibition, hits mostly inhibitors; hit rate 0.66% among 230,000; AID 485360; note: nearly all actives have a fitted effect of over 60% in size
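First, the protein-peptide complex forms for 30 min at room temperature (L3MBTL1 50 nM, biotinylated H3K9me1 peptide 75 nM). Next, compounds are pin-transferred and incubated 30 min. Finally, AlphaScreen beads are added and read after 30 min.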
BLM helicase inh – Bloom syndrome helicase (human) inhibition | P54132 | recombinant BLM DNA unwinding, fluorescence dequenching | Potency, µM (top dose mostly 56.1 µM), without a hit: at the highest dose activity change, negative = inhibition, usual class: inhibitors | hit rate 0.2% among 350,000 | AID 2528;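 note: plate controls were vehicle for no effect and no enzyme for full effect; nearly all actives have a fitted effect of over 35% in size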
FEN1 inh – inhibitors of human flap endonuclease 1; P39748; Recombinant FEN1 flap cleavage, fluorescence, 15 min; Potency, µM (top dose mostly 114 µM), for inactives: top-dose activity change, negative = inhibition, hits mostly inhibitors; hit rate 0.35% among 390,000; AID 588795; note: nearly all actives have a fitted effect of over 65% in size
Target sequence (P39748 whole entry, looked up): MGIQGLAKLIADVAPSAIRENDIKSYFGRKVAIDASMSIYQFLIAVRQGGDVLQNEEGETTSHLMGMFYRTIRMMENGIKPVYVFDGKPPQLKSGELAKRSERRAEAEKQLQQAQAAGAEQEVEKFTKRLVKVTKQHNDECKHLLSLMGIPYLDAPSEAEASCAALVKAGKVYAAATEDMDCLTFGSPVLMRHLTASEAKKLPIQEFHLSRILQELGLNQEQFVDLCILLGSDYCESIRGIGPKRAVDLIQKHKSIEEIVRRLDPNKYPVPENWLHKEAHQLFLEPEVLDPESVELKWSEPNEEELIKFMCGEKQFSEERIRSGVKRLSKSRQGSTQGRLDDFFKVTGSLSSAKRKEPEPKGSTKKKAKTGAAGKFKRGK
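Compounds are tested as a concentration series against 10 nM FEN1; after a 15 min room-temperature preincubation, 50 nM substrate starts cleavage, with plate reads at 0 and 15 min. Normalized responses are fitted by a Hill equation.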
APEX1 inh – inhibitors of human APE1 endonuclease. P27695. recombinant APE1, TAMRA/BHQ-2 abasic DNA cleavage fluorescence. Potency, µM (doses to about 65.8 µM), without a hit: top-dose activity change, negative = inhibition, hits mostly inhibitors. hit rate 0.35% among 350,000. AID 2517;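 note: plate controls were vehicle for no effect and reference inhibitor for full effect; nearly all actives have a fitted effect of over 55% in size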
Target sequence (P27695 whole entry, looked up): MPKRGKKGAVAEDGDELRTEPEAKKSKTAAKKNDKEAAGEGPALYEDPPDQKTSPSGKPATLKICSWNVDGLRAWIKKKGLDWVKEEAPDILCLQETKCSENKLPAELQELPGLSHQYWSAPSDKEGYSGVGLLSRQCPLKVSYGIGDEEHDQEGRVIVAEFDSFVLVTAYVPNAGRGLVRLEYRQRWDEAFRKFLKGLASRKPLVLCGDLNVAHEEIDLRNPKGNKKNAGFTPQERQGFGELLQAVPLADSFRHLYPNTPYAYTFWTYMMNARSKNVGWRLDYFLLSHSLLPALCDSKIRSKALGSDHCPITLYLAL
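Readout is kinetic fluorescence (ex 525, em 598 nm) from cleavage of 50 nM TAMRA/BHQ-2 THF abasic duplex by 0.75 nM APE1, compound added 15 min beforehand at RT.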
* marks the source's active call; other numbers are inactive results; i = inactive; ? = inconclusive; . = not tested or not shown; [ ] = another dose, or the depositor's remark. Calls come from the whole dose curve; as a rule, active = well fitted curve in the direction sought with a large enough effect; inconclusive = small, poorly fitted or top-dose-only effect, or another doubt; inactive = no such curve, though single readings can be large; an effect the other way counts as inactive or inconclusive. Unless noted, % is set by controls: 0 for no effect and ±100 for the full control effect; potency is the fitted concentration of half-maximal effect.

SMILES	WRN helicase inh	RECQ1 inh	L3MBTL1 block	BLM helicase inh	FEN1 inh	APEX1 inh
C/C(=N\Nc1ccc(C(=O)O)cc1)c1ccc2c(c1)Nc1ccccc1S2	-35%	-3%	28µM*	-8%	?	-9%
COc1cc([N+](=O)[O-])ccc1NC(=O)CN1C(=O)NC2(CCCCC2C)C1=O (stereo not given)	-1%	.	.	.	15%	.
CCCCc1c(C(=O)O)cc(OC)cc1C(=O)O	9%	-3%	-1%	0%	-2%	2%
Cc1onc(-c2ccccc2)c1C(=O)Nc1sc2c(c1C#N)CCC2	50µM*	-21%	?	-15%	?	-12%
O=C1CCCC(O)=C1N=Nc1ccc2c(c1)OCO2	-23%[57.1 µM]	-1%	-15%	-1%	3%	-1%
COc1cc(-c2cnc3c(NC=O)cc(-c4cccc(C(=O)NCCN(C)C)c4)cn23)cc(OC)c1OC	20µM*	.	.	.	.	.
CCOc1ccc(NC(=O)c2ccc(NC(=O)c3ccc(NC(N)=O)cc3)cc2)cc1	1%	.	-24%	.	?	13µM*
Oc1cccc(O)c1O	.	6.3µM*	.	-10%	.	1.3µM*
CCOC(=O)C1CCN(C(=O)CSc2n[nH]c(-c3ccc(OC)cc3)n2)CC1	.	.	.	0%	-2%	.
CN1CCN(CCCNc2nc3ccccc3c3nc(-c4ccccc4)nn23)CC1	2%	.	.	.	?	.
COc1ccc(-c2cnc3c(NC(C)=O)cc(-c4cccc(C(=O)NCCN(C)C)c4)cn23)cc1OC	25µM*	.	.	.	.	.
COc1ccc(-c2oc3cc(OC)c(OC(C)=O)c(OC)c3c(=O)c2OC)cc1OC(C)=O	.	-3%	.	-4%	.	-5%
O=C1C(=O)c2cccnc2-c2ncccc21	18µM*	.	.	.	.	.
Cc1ccc(S(=O)(=O)NC(=O)C2(C)CCN2C(=O)Cc2ccc(C(C)(C)C)cc2)cc1 (stereo not given)	-2%	.	.	.	.	.
Cc1cc(C)c2c(=O)c(C#N)coc2c1	56µM*	-21%	3%	-6%	?	-6%
O=C(Nc1cccc(-c2cnc3ccccc3n2)c1)c1ccccc1	5%	-2%	2%	1%	-2%	1%
N#CC(=Cc1ccc(O)c(O)c1)C(=O)NCc1ccccc1	.	.	.	.	-19%	.
N=c1nc(-c2ccccc2)n(-c2ccccc2)s1	.	.	.	.	89µM*	.
CCOc1cc(/C=C2\SC(=S)N(N3CCOCC3)C2=O)ccc1O	-9%	i	.	-2%	-6%	-3%
O=c1[nH]c(-[n+]2ccccc2)c(/C=N/N=C(\[O-])c2ccccc2)s1	-5%	13%	.	-6%	-18%	?
CSc1nc(-c2cccs2)c(C#N)c(=O)[nH]1	-26%	-9%	1%	-5%	-8%	2%
CCCc1nc2c(=O)n(C)c(=O)nc-2n(C)n1	-31%	?	?	2.8µM*	-6%	?
Cn1cccc1CC(=O)N/N=C\c1c2ccccc2cc2ccccc12	-16%	-21%	-1%	-5%	-11%	-8%
CCS(=O)(=O)c1ncc(Cl)c(C(=O)N2CCN(c3cccc(Cl)c3)CC2)n1	.	.	.	-8%	-14%	.
Cc1ccc(/C=C2/CNC/C(=C\c3ccc(C)cc3)C2=O)cc1	.	-7%	.	-11%	.	1%
SMILES	WRN helicase inh	RECQ1 inh	L3MBTL1 block	BLM helicase inh	FEN1 inh	APEX1 inh
O=C1c2cccnc2-c2ncccc21	-11%	-22%	11%	4%	-11%	-5%
CCNC(=S)NNC(=O)c1ccccn1	-5%	0%	3.5µM*	-6%	2%	4%
Cc1cc2c(cc1Cl)N(C(=O)Nc1ccc(Oc3cccnc3C)nc1)CC2	.	.	.	.	-1%[57.1 µM]	.
CC1(C)Cc2c(C#N)c(N3CCN(C(=O)c4ccccc4)CC3)nc(-c3ccco3)c2CS1	?	-1%	?	28µM*	-15%	3%
CC[N+]1=C(C)C(C)(C)c2cc(C)ccc21	?	25µM*	.	-10%	?	10µM*
CCN(CCO)c1ccc(NC(=S)Nc2cccc(S(=O)(=O)N(C)C)c2)cc1	-10%[11.6 µM]	40µM*	.	-20%	-11%	?
CC(=O)c1ccc2c3c(cccc13)CC2	10%	-2%	4%	0%	4%	-1%
O=C(/C=C\c1ccc(O)c(O)c1)O[C@@H](Cc1ccc(O)c(O)c1)C(=O)O	.	-16%	.	-1%	.	2.5µM*
CN(C1=C(N2CCOCC2)C(=O)c2ccccc2C1=O)c1ccccc1	1%	-4%	25µM*	-4%	-3%	-1%
O=C(Nc1cc(Cl)ccc1Cl)c1cc([N+](=O)[O-])cc(Br)c1O	.	.	.	.	50µM*	.
CCCCCn1c(=N)n(CC(O)COc2ccccc2OC)c2ccccc21 (stereo not given)	-11%	7%	5µM*	1%	0%	-1%
COc1cccc(/C=N/NC(=O)C(=O)N2CCCC2)c1O	2%	-2%	22µM*	1%	1%	-1%
Cc1cccc(NC(=O)C2CCN(c3nc4ccccc4[nH]3)CC2)c1C	.	.	.	-1%	-9%	.
CC(C)(C=O)C1=CC(=O)c2ccccc2C1=O	50µM*	-11%	-11%	-16%	?	0%
COc1ccc(O)c(/C=N/NC(=S)Nc2cccnc2)c1	-1%	i	11µM*	-4%	16%	18%
CCC1CN(S(=O)(=O)c2cc(-c3onc(C)c3C)ccc2C)c2cc(Cl)ccc2O1 (stereo not given)	.	.	.	-5%	6%	.
Oc1cc2c(cc1O)[C@@H](c1ccccc1)CNCC2	1%	-14%	-4%	-8%	3%	20%
Brc1cccc[n+]1CCC[n+]1ccccc1Br	.	.	.	.	79µM*	.
OCCN1CCN(c2cc(-c3ccccc3)c3ccccc3n2)CC1	79µM*	0%	-9%	7%	-3%	16%
C[C@@H]1[C@@H](Sc2ccccc2)CC(=O)O[C@@H]1c1ccc(-c2ccccc2)cc1	-15%	2%	.	-2%	-4%	-3%
C=CCn1c(N)c(C(=O)NCC2CCCO2)c2nc3ccccc3nc21 (stereo not given)	-12%	-8%	?	5.6µM*	-12%	-2%
